Hits are enriched below; roughly 2.9% of the tested compounds scored in any of these assays.
Vif imaging = HIV Vif self-association inhibitors, primary screen, imaging, HEK293T, single point. AID 602346, 2012. hit rate 0.35% among 340,000. inhibition, % at 7.49 µM. HEK293T cells, Vif self-association by quenched fluorescence, 24 h; in the data active = inhibition above about 50%, passing the limit was not always enough; inconclusive = no clear call, values can overlap the other calls; inactive = below about 31%
MITF act = activators of MITF-driven TRPM1 promoter reporter, primary screen, cell-based, SK-MEL-5, luciferase, single point; SK-MEL-5 TRPM1-promoter luciferase, 24 h; % of positive control, neutral wells = 0; activation, % at 12.5 µM; hit rate 0.75% among 300,000; AID 588334, 2011;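 active = mean activation of at least 80% with every replicate also reaching 80%; inconclusive = mean reaches 80% but some replicate falls short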;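 note: 0% = neutral control wells and 100% = parthenolide positive control wells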
esBAF inh = Bmi1 luciferase reporter increase in mESCs, primary screen, esBAF inhibitor project, mouse ES cells, Bmi1 luciferase knock-in, single point; 24 h; 100% = twice the neutral-well signal; hit rate 2% among 350,000; reporter increase, % at 12.5 µM; in the data active = activation above about 40%; inconclusive = no clear call, values can overlap the other calls;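 note: 0% = median of the plate's neutral control wells and 100% = double that signal; a rise in the Bmi1 reporter signal indicates esBAF inhibition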
Glyco luc inh = increase of ERlucT glycosylation luciferase signal, primary screen, N-linked glycosylation inhibitor project, D54 ERlucT cells, luminescence, set 2. D54 ERlucT glycosylation luciferase reporter, 24 h; percent of 100 nM tunicamycin response. reporter increase, % at 12.5 µM. hit rate 0.23% among 360,000. AID 588692, 2011;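 active = mean luciferase reporter signal, scaled so untreated is 0 and the glycosylation-blocking control 100, at or above a set limit in every replicate; inconclusive = mean reaches the limit but not every replicate does; inactive = mean below the limit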;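 note: luciferase carries N-glycosylation sites so blocking glycosylation raises the light; 0% = median of neutral control wells and 100% = median of 100 nM tunicamycin wells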
Wnt bcat act = Wnt/beta-catenin pathway activators, primary screen, cell-based, plate reader, single point. Wnt/beta-catenin reporter cell assay, activator. activation, % at 9.35 µM. hit rate 1.2% among 300,000; in the data active = activation above about 30%, passing the limit was not always enough; inconclusive = no clear call, values can overlap the other calls;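 note: 0% = neutral control wells and 100% = positive control wells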
PvdQ acylase = P. aeruginosa PvdQ acylase inhibitors, primary screen, biochemical, fluorescence, plate reader and imaging, single point. PvdQ acylase [Pseudomonas aeruginosa LESB58]. purified PvdQ acylase. hit rate 0.063% among 340,000. inhibition, % at 10 µM; in the data active = inhibition above about 30%, passing the limit was not always enough; inconclusive = no clear call, values can overlap the other calls;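 note: 0% = vehicle neutral wells and 100% = reference inhibitor wells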
The depositor's hits bear a star; ? = inconclusive; . = not tested or not shown.

SMILES	Vif imaging	MITF act	esBAF inh	Glyco luc inh	Wnt bcat act	PvdQ acylase
NC(=O)c1c(NC(=O)c2ccncc2)sc2c1CCCC2	-7.6	24.3	.	-0.5	-0.6	8.0
O=C(Nc1ccc2c(c1)nc1n2CCOC1)c1ccccc1	58.3*	60.0	23.3	0.5	23.6	-7.3
COc1cc(OC)cc(-c2noc(-c3csc([C@@H]4C[C@H](O)[C@@H](CO)O4)n3)n2)c1	8.1	.	48.1*	1.2	-3.5	.
Cc1c(O)ccc(/C(Cc2ccc3ccccc3n2)=N\O)c1O	-15.4	.	44.6*	-6.8	36.1*	-27.5
O=C(Nc1cccc(F)c1)c1cc(S(=O)(=O)N2CCOCC2)ccc1N1CCCC1	2.5	-2.1	-2.2	28.0*	.	-0.2
COc1ccccc1NC(=O)N1C[C@H]2[C@@H](c3ccccc31)[C@@H](CO)N2C(=O)c1ccccc1	.	.	-1.7	.	.	.
O=C(C[C@@H]1CC[C@H]2[C@@H](COC[C@@H](O)CN2S(=O)(=O)c2cccc(Cl)c2)O1)N1CCOCC1	.	.	-9.0	.	.	.
C[C@H]1CN([C@@H](C)CO)C(=O)CCCn2cc(nn2)CO[C@H]1CN(C)C(=O)Nc1ccccc1C(F)(F)F	.	.	0.7	.	.	.
Cc1nnc2ccc(-c3ccc(NS(=O)(=O)c4ccc(Cl)s4)cc3)nn12	92.8*	21.6	-1.3	3.0	1.9	-1.4
COc1ccc(CNC(=O)c2ccncc2)cc1	6.9	-2.6	-0.5	-0.3	0.9	-6.2
Cc1nnc(NC(=O)c2ccco2)s1	4.6	0.9	5.6	1.2	-2.7	-0.1
CSc1nc2ncc(C(=O)O)c(N)n2n1	51.1*	-3.1	-11.9	4.1	-1.5	-11.9
CC1CCC(C(C)C)C(OC(=O)COC(=O)c2cc(O)ccc2N)C1 (stereo unspecified)	6.6	-11.5	.	5.2	33.9*	-8.6
C[C@H]1CN([C@@H](C)CO)C(=O)Cc2cc(NC(=O)Nc3ccc4c(c3)OCO4)ccc2O[C@@H]1CN(C)S(=O)(=O)c1ccccc1	.	.	-2.0	.	.	.
COC(=O)C1CCN(C(=O)C2CC(=O)N(c3ccc(C)c(Cl)c3)C2)CC1 (stereo unspecified)	6.5	46.6	56.2*	2.3	17.0	-4.1
Cc1oc(-c2ccccc2F)nc1CS(=O)CC(=O)NCc1ccc2c(c1)OCO2 (stereo unspecified)	0.7	.	-8.8	2.2	42.8*	-9.3
COc1ccc(S(=O)(=O)N[C@@H]2CC[C@H](CC(=O)NCCc3ccccc3)O[C@H]2CO)cc1	.	.	0.0	.	.	.
CS(=O)(=O)NCCCNc1ccc(C(F)(F)F)cc1[N+](=O)[O-]	-5.3	-6.1	0.9	-0.8	-1.4	6.9
CC1CCCCN1C(=O)c1cc(-c2ccc(Cl)c(Cl)c2)on1 (stereo unspecified)	-1.9	109.4*	?	-1.1	.	-4.2
COC(=O)N/N=C/c1ccc(OC(=O)/C=C/c2ccco2)cc1	6.4	.	.	2.1	53.4*	.
C/C(=N\NC(=O)c1cccs1)c1c(O)cc(C)oc1=O	6.9	-1.6	62.7*	-0.7	4.1	-12.4
CCCCOc1ccc(C(=O)Nc2cccc(C)n2)cc1	-3.1	102.5*	20.7	-6.7	.	11.4
Cc1ccnc(Nc2nc(-c3ccc(F)cc3)cs2)c1	-11.3	.	35.9	-5.2	-0.5	9.2
C[C@H]1CN([C@@H](C)CO)C(=O)c2cc(NC(=O)C3CC3)ccc2O[C@H]1CN(C)C(=O)Nc1ccc2c(c1)OCO2	.	.	4.4	.	.	.
COc1ccc(S(=O)(=O)N(C)C[C@H]2OCCCC[C@H](C)Oc3ccc(NC(=O)CCC(F)(F)F)cc3C(=O)N([C@H](C)CO)C[C@@H]2C)cc1	.	.	9.5	.	.	.
SMILES	Vif imaging	MITF act	esBAF inh	Glyco luc inh	Wnt bcat act	PvdQ acylase
Cc1ccccc1Cn1nnc(-c2cccc(C(=O)O)c2)n1	4.6	-0.6	14.8	-3.6	39.2*	4.6
CCC(=O)N1[C@@H]2c3ccc(C4=CCCC4)c(=O)n3C[C@@H]2[C@@H](CO)[C@@H]1C(=O)NC1CCC1	.	.	-5.3	.	.	.
CC(C)Oc1ccc(CNC(=O)Oc2ccccc2)cc1	2.3	91.5*	-3.1	3.1	-0.8	-4.2
CC(CNC(=O)Cn1cnc2c(NCc3ccccc3)ncnc21)c1ccccc1 (stereo unspecified)	.	13.7	-4.9	-1.5	-4.0	-9.1
O=C(CNc1cccc(F)c1)N1CCc2ccccc2C1	-7.1	?	51.4*	-0.3	36.0*	-0.6
O=C(c1ccncc1)N1C[C@@H]2[C@H](c3ccccc31)[C@@H](CO)N2C(=O)c1ccccn1	.	.	1.0	.	.	.
COc1ccc(NC(=O)Nc2ccc3c(c2)C(=O)N([C@@H](C)CO)C[C@@H](C)[C@@H](CN(C)C(=O)Nc2ccc(C(F)(F)F)cc2)O3)cc1	.	.	-2.2	.	.	.
O=[N+]([O-])c1ccc(-c2cn3c(n2)SCC3)cc1	0.4	.	59.6*	2.7	-3.5	.
COc1ccc(-c2coc3c(C(=O)NCCN(C)C)cccc23)c(C)c1	13.7	.	-2.5	-2.2	-3.1	.
Cc1c(C(=O)N2CCN(C)CC2)oc2c1C(=O)CC(C)(C)C2	-3.6	1.9	-1.8	0.3	-0.5	-0.5
CC1CN(S(=O)(=O)c2cccc(C(=O)NCCCn3ccnc3)c2)CC(C)O1 (stereo unspecified)	3.3	-9.9	-10.4	0.4	-2.0	-15.8
COc1ccc(OCc2cc(C(=O)NCC3CCOCC3)no2)c(Cl)c1	-10.0	31.4	54.7*	1.2	13.7	-7.3
COc1ccc(C)cc1NC(=O)n1ncc2c(C)cccc21	-1.6	5.8	-3.6	-0.4	5.0	6.5
COc1ccc(CC(NC(C)=O)C(=O)NC2CCN(C(=O)c3ccccc3F)CC2)cc1 (stereo unspecified)	70.4*	-1.6	3.8	-0.6	-0.4	-10.3
O=C(NCc1ccccc1C(F)(F)F)c1cccc2c1C(=O)c1ccc(N3CCOCC3)cc1S2(=O)=O	-2.6	-3.5	8.6	-4.3	-9.8	6.0
CCC(=O)Nc1ccc2c(c1)OC[C@@H](C)N(Cc1ccncc1)C[C@@H](C)[C@H](OC)CN(C)C2=O	.	.	1.2	.	.	.
O=C(C[C@@H]1CC[C@H]2NC[C@@H](O)COC[C@@H]2O1)N1CCc2ccccc2C1	.	.	1.2	.	.	.
CCc1ccc(S(=O)(=O)Nc2ccc(-c3ccc4nnc(C)n4n3)cc2)s1	69.6*	6.2	-8.2	4.8	-2.2	-0.8
O=C(O)CCc1nc(-c2ccc(Cl)cc2)no1	1.1	2.7	.	1.3	.	35.5*
O=C(Nc1ccc(Cl)cc1)N[C@@H]1CC[C@@H](CCNC(=O)c2ccccc2F)O[C@@H]1CO	.	.	-1.4	.	.	.
O=C1C=C(c2ccccc2)OC(c2ccccc2)O1 (stereo unspecified)	-4.8	1.9	5.6	-0.8	-1.2	46.8*
O=c1c2ccccc2oc2ccc(NCCCn3ccnc3)cc12	-4.3	42.6	-58.6	-16.0	34.5*	-10.2
CC(=O)c1cccc(NC(=O)c2ccc3c(c2)CCCC3)c1	-9.5	113.0*	14.8	-5.3	23.7	-7.7
CCOC(=O)c1sc(-c2ccc(Br)cc2)cc1N	2.5	114.2*	33.9	-3.6	?	-10.7
Cc1nc(/C=C/c2ccccc2)cc(/C=C/c2ccccc2)n1	-5.6	17.0	34.6	-1.6	29.4	2.6

Source: PubChem
